# This excerpt belongs to a sample that is enriched for hits.
# AmpC inh no detg: inhibitors of E. coli AmpC beta-lactamase without detergent. P00811. AmpC nitrocefin hydrolysis, absorbance 480 nm, 0.0001% Triton. Potency, µM (doses to about 57.1 µM), for the others: top-dose activity change, negative = inhibition, hits mostly inhibitors. 330,000 tested, 0.52% active;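 further: potency means the concentration at half of the fitted maximal effect; plate controls were no compound for no effect and no enzyme for full effect; nearly all actives have a fitted effect of over 20% in size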
# Target sequence (P00811 whole entry, looked up): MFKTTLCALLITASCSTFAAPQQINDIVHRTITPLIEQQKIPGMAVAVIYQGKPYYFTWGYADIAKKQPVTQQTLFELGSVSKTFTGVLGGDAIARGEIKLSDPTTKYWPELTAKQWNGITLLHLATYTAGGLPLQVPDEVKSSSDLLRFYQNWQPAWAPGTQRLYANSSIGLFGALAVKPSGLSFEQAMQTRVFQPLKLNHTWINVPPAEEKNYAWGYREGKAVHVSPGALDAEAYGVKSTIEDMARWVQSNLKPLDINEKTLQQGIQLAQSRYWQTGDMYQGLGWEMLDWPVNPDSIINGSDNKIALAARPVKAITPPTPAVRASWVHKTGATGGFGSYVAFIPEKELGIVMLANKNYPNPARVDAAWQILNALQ
#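 20 mM phosphate pH 7.0 + 0.01% (detergent screen) or 0.0001% Triton X-100; 5.3 nM AmpC reagent; cpd preinc 15 min RT; nitrocefin (800 uM stock) to start; A480 q20 s × 4 min; Activity was normalised to no-enzyme and no-compound control wells.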
# Shiga toxin inh: blocks Shiga toxin action in Vero cells. Vero cells, Shiga toxin protein synthesis inhibition reporter. inhibition, % at 38.7 µM. 290,000 tested, 9.2% active. AID 2315; in the data active means inhibition mostly above about 28%, no sharp cut-off; inactive means mostly below about 43%; further: 0% is about no effect
# NS1 function inh: influenza NS1 inhibition | Potency, µM (highest dose often 46.1 µM), for inactives: top-dose activity, positive = more growth | 270,000 tested, 0.4% active | AID 2326; calls by dose curve; further: potency means the concentration at half of the fitted maximal effect; actives are rising curves; nearly all actives have a fitted effect of over 50% in size
#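 OD600 was taken as the measure of yeast growth restored by compound in an NS1-expressing S. cerevisiae strain. Cells had been washed out of glucose medium and diluted 1:100 into galactose -URA medium, pH 6.0.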
# Cycloheximide cs: affects cycloheximide protein synthesis inhibition readout, counter-screen. cell reporter, cycloheximide protein synthesis inhibition counterscreen. max response, %. 300,000 tested, 12% active; in the data active means max response mostly above about 13%, no sharp cut-off; inactive means mostly below about 14%; further: read at 38.3 µM for the half of the compounds with a filed dose; 0% is about no effect
# AmpC inh detg: inhibitors of E. coli AmpC beta-lactamase with detergent | P00811 | AmpC hydrolysis of nitrocefin, absorbance 480 nm, 0.01% Triton | Potency, µM (series often up to 114 µM), for inactives: at the highest dose activity change, negative = inhibition, actives largely listed as inhibitors | 370,000 tested, 0.041% active;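 further: potency means the concentration at half of the fitted maximal effect; 0% = no-compound wells and -100% = no-enzyme wells; nearly all actives have a fitted effect of over 25% in size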
#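 AmpC (5.3 nM in the dispensed reagent) in 20 mM phosphate pH 7.0 with 0.01% (detergent screen) or 0.0001% Triton X-100 was preincubated with compounds for 15 min at room temperature. Nitrocefin was then added from an 800 uM solution, and hydrolysis was followed at 480 nm.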
# * hit, by the source's call; ? = inconclusive; · = no result shown; + = active, no number. Unless noted, the call rests on the fitted dose curve; in most records, active means well fitted curve in the direction sought with a large enough effect; inconclusive means small, poorly fitted or top-dose-only effect, or another doubt; inactive means no such curve, though single readings can be large; an effect the other way counts as inactive or inconclusive.
SMILES,AmpC inh no detg,Shiga toxin inh,NS1 function inh,Cycloheximide cs,AmpC inh detg
Cc1noc(C)c1S(=O)(=O)NCc1ccc(CN(C)C)cc1,-3%,·,·,·,-23%
N=C1C(c2nc3ccccc3s2)=C(O)CN1c1ccccc1,-1%,39,-3%,33*,-1%
CC(=O)c1c(COC(=O)c2ccc(C)cc2)nc2ccccc2[n+]1[O-],-14%,-9,-5%,-1,-4%
COc1cccc2c(=O)cn[nH]c12,-21%,-6,-10%,-1,?
NC(=O)[C@@H]1CCNc2c(I)cc([N+](=O)[O-])cc2C(=O)N[C@@H](CO)C(=O)N[C@@H](Cc2ccc(O)cc2)C(=O)N1,-3%,-7,11µM*,-2,5%
CC1CN(C(=O)C2(C)CC2(Cl)Cl)CC(C)O1 (stereo unspecified),-13%,-8,6%,-4,-12%
O=C(Nc1ccc(Cl)cn1)c1ccc(COc2ccccc2Br)o1,-29%,162*,·,61*,5%
CN(C)c1ccc(C(=O)OCC(=O)NC2CCCCCC2)cc1,-3%,-11,·,0,-14%
CC#CC(=O)N1CCC(CCC(=O)N(C)Cc2ccccc2)CC1,11%,7,13%,5,-11%
CCCCn1c(N)c(N(CCOC)C(=O)COC(=O)COc2cccc(C(C)=O)c2)c(=O)[nH]c1=O,-14%,·,·,·,?
CC(Oc1ccccc1)C(=O)Nc1nnc2n1CCS2 (stereo unspecified),·,·,·,·,-11%
CCN1CCN(C(=O)NC(C(=O)NC2C(=O)N3C(C(=O)O)=C(CSc4nnnn4C)CSC23)c2ccc(O)cc2)C(=O)C1=O (stereo unspecified),·,14,·,-1,·
CCOc1ccccc1NC(=O)CSc1ncnc2c1oc1ccccc12,-13%,-12,-25%,23*,1%
COc1ccccc1NC(=O)C(=O)c1cn(CC(=O)N2CCOCC2)c2ccccc12,66%,35*,1%,12*,2%
O=C(Nc1nnc(-c2ccco2)s1)c1ccccc1,-22%,89*,-50%,44*,-4%
COc1ccc(NC(=O)CNS(=O)(=O)c2ccccc2)cc1Cl,0.63µM*,4,-4%,14*,-3%
CC(=O)CC1OC(=O)C(Br)=C1NCc1ccccc1 (stereo unspecified),-15%,29,-1%,22*,-16%
Cc1cc(NC(=O)COC(=O)C2CC(=O)N(c3ccccc3Cl)C2)no1 (stereo unspecified),4%,-5,10%,3,2%
O=C(O)c1cccc(N/N=C/c2cccc3ccccc23)c1,-1%,165*,7%,74*,-12%
Cc1c(-c2cc(C(=O)O)no2)cnn1C,47%,50*,3%,29*,0%
COc1ccc(C(=O)NC2CC2)cc1OC1CCN(Cc2cc(C)c(C)cc2C)CC1,-16%,-24,-9%,-2,5%
CC(=O)c1ccc(NC(=O)c2ccc3c(c2)nnn3C2CCCC2)cc1,·,·,·,·,3%
O=C(CCSc1ccccc1Cl)Nc1cccc([N+](=O)[O-])c1,-36%,73*,-38%,45*,2%
CC(=O)c1ccc(OCc2cc(C(=O)N3CCOCC3)no2)cc1,-4%,79*,-6%,43*,1%
C/C(=N\NC(=O)c1ccco1)c1cc2ccccc2o1,-23%,95*,-18%,58*,0%
SMILES,AmpC inh no detg,Shiga toxin inh,NS1 function inh,Cycloheximide cs,AmpC inh detg
O=C1C=C(NCc2ccccc2)CCC1,-6%,6,-1%,-1,-15%
CCOC(=O)/C(=N/Nc1ccc(OC)cc1)N1CCCc2ccccc21,-2%,41*,-52%,21,-9%
Cc1ccc(C)n1-c1c(C(=O)NCC(C)c2ccccc2)sc2ncccc12 (stereo unspecified),·,·,·,·,22%
Cc1cc(C)c2[nH]c(C(=O)Nc3ccc(F)cc3Br)cc2c1,-35%,67*,9%,34*,-7%
Cc1ccc(-c2nc(NCCN(C)C)c3ccccc3n2)cc1,0%,80,-20%,18*,-8%
Cc1cccc(NC(=O)c2cc(S(=O)(=O)NCCc3ccccc3)ccc2F)c1C,·,·,·,·,7%
Fc1ccc(-c2csc(Nc3ccccn3)n2)cc1,-35%,92*,1%,48*,-1%

# Assay outcomes (PubChem BioAssay)
